# Measured values reported in article PMC7819943, “Rice protein-binding microarrays: a tool to detect cis-acting elements near promoter regions in rice”.
# Whole data set: some 39,000 sequences, median “fluorescence intensity (a.u.)” near 4,300, cut for the highest 2% near 39,000. The sample holds the highest values, similar sequences and a random draw of the others, so the mix is not that of the screen.
# Molecular target: T1, OsSMF1 (Oryza sativa, UniProt Q6ZLB0 1-436)
# T1 sequence: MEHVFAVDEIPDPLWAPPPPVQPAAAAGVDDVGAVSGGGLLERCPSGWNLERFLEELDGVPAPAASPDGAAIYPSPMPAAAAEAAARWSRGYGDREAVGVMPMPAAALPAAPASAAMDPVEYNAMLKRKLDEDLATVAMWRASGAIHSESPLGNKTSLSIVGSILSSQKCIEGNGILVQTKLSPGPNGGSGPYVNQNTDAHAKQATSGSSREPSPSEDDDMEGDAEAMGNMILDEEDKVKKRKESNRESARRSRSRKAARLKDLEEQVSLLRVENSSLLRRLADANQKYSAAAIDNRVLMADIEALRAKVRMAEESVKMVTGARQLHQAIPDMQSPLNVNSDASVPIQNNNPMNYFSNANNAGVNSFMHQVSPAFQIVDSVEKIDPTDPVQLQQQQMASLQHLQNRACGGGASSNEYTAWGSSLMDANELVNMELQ
# Assay: protein-binding microarray (RPBM); PBS, 2% BSA, 51.3 ng/ul salmon testes DNA, 50 uM zinc acetate, 200 nM TF, 25 C, 1 h; high values mean tight binding
# Settings: protein: recombinant; tags: N-terminal polyhistidine and DsRed monomer fusion (pET32a); chain copies: 2; label: CyDye5-dUTP incorporated in the synthesized complementary strand; 3' TTTTT single-stranded linker to array surface; dsDNA, one strand shown
# Outline: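 Binding signal is reported as fluorescence intensity per feature (arbitrary units) from an Axon 4000B scanner. Incubation used 200 nM of each Ni–NTA-purified, N-terminally polyhistidine- and DsRed-fused transcription factor from E. coli BL21-CodonPlus on a double-stranded custom Agilent array for 1 h at 25 °C, with 50 µM zinc acetate in the buffer, followed by washing.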
row,Sequence,binding signal
1,AAACCCAAGCAAACCAGCAGCTACTAAGCAAAGCACAACCCGGAGTCACCTAGTGCAG,33900 fluorescence intensity (a.u.)
2,GCTGGCTGGATTGCCACGTGTATGTCACGTAGGATAAAACCGGAGTCACCTAGTGCAG,14300 fluorescence intensity (a.u.)
3,TTGTTTCACCGCTTACGCCACGTGCGCCGCTCAGCTGTATCGGAGTCACCTAGTGCAG,9840 fluorescence intensity (a.u.)
4,TTATCTCCAATTTAAGCAACCAGAGGAATATATATGCTTGCGGAGTCACCTAGTGCAG,53500 fluorescence intensity (a.u.)
5,ATCTAGCGACGAGAAGAGAGGAAGGGAGGGAGGCGTCACGCGGAGTCACCTAGTGCAG,3830 fluorescence intensity (a.u.)
6,TTTATTTCTACCGCCACGTAGGTGCCATGTCAATGTCACGCGGAGTCACCTAGTGCAG,14300 fluorescence intensity (a.u.)
7,GATTTGCTTACATGAATAAGGTTGATTTGCATCGGCAAGACGGAGTCACCTAGTGCAG,4000 fluorescence intensity (a.u.)
8,TACATTTCTTTGACAAAACTTTTATAACCAGCTGATGTGGCGGAGTCACCTAGTGCAG,11400 fluorescence intensity (a.u.)
9,CATCTCCATTCTTTCATCCTCATCTCTAATGGAGAATTTCCGGAGTCACCTAGTGCAG,3920 fluorescence intensity (a.u.)
10,CTCATTTGAACACATGTACACTACTAATCCTCGTTCTGGACGGAGTCACCTAGTGCAG,39200 fluorescence intensity (a.u.)
11,GCAGTAGACACGACGTACTTGTCAATGGTGAGGCATTTATCGGAGTCACCTAGTGCAG,3350 fluorescence intensity (a.u.)
12,TGACAGGTTGATGTGATGGAAAAGGACTGAAGGTTGGATCCGGAGTCACCTAGTGCAG,42400 fluorescence intensity (a.u.)
13,AAAGCGTTCCGCGGCGCCGCCGTGGCGTCCGGCGTCCGGCCGGAGTCACCTAGTGCAG,3900 fluorescence intensity (a.u.)
14,GAGTCGTTATCTGCATTGATGTGTCTCCTGACTCCTGAGACGGAGTCACCTAGTGCAG,3840 fluorescence intensity (a.u.)
15,CTTCTCCTGCATGGCAAGTCGCTGATCACAACTACGCATCCGGAGTCACCTAGTGCAG,3610 fluorescence intensity (a.u.)
16,AAATATAGAGATTTATTAACATAACAGCCTATCCACGTGGCGGAGTCACCTAGTGCAG,17200 fluorescence intensity (a.u.)
17,ATGGAGCCTGACGTGGCAGCATGTAGCTGGTCCACGTCACCGGAGTCACCTAGTGCAG,27400 fluorescence intensity (a.u.)
18,TCGGGTGAGCGAGTGAGTGGGCGAGGAGGCGCGGCGGCGGCGGAGTCACCTAGTGCAG,3800 fluorescence intensity (a.u.)
19,ACAGTAGCACCGGAAAGCTGCATGTGAAGTCTAGTCAACGCGGAGTCACCTAGTGCAG,4250 fluorescence intensity (a.u.)
20,CGCAGCACGCACGCACGCAGACACGCCCACGCGTTGCGGCCGGAGTCACCTAGTGCAG,3550 fluorescence intensity (a.u.)
21,AACAAAAGTTGTTTTGACTCACGCGGTGGCTGTTGTCTGTCGGAGTCACCTAGTGCAG,6340 fluorescence intensity (a.u.)
22,AGGGCGCTTTTGGCTGACATGGCGCCTACGTGGCTTGTTTCGGAGTCACCTAGTGCAG,28100 fluorescence intensity (a.u.)
23,GATCAATCATCCTTGTTCACAAGGCTGCCTGACATGGATGCGGAGTCACCTAGTGCAG,3730 fluorescence intensity (a.u.)
24,AGACAAATAATTCCCTTTGCCATGCCTGTCAGTTAGGGAACGGAGTCACCTAGTGCAG,3500 fluorescence intensity (a.u.)
